Measured values taken from PubChem BioAssay (NCI).
The panel holds about 83,000 compounds, 20% with a hit somewhere; the sample as a whole holds those more often.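 Each cell line was grown in a 96-well plate and treated with one concentration of compound for 48 hours. Values below 10 were considered active.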 Calls of active or inactive are those of the source.

How the values were obtained:
Test in all cases: NCI-60 one-dose screen, 48 h (100 = growth as untreated, 0 = no growth, -100 = all killed)
DU-145 prostate = conditions: 10 µM unless noted
K-562 leukemia = conditions: 10 µM unless noted
MALME-3M melanoma = conditions: 10 µM unless noted
RXF 393 renal = conditions: 10 µM unless noted
SF-295 CNS = conditions: 10 µM unless noted
UACC-257 melanoma = conditions: 10 µM unless noted
SNB-19 CNS = conditions: 10 µM unless noted
SK-MEL-5 melanoma = conditions: 10 µM unless noted
LOX IMVI melanoma = conditions: 10 µM unless noted
SK-MEL-2 melanoma = conditions: 10 µM unless noted
ACHN renal = conditions: 10 µM unless noted
HL-60(TB) leukemia = conditions: 10 µM unless noted
CCRF-CEM leukemia = conditions: 10 µM unless noted
MOLT-4 leukemia = conditions: 10 µM
OVCAR-8 ovarian = conditions: 10 µM unless noted
IGROV1 ovarian = conditions: 10 µM
OVCAR-3 ovarian = conditions: 10 µM unless noted
NCI/ADR-RES ovarian = conditions: 10 µM unless noted
T-47D breast = conditions: 10 µM unless noted
HCC-2998 colon = conditions: 10 µM unless noted

Measured: growth

CCOC(=O)c1cnc(SCc2ccc(Cl)c(Cl)c2)nc1N1CC1
inactive: DU-145 prostate 66.7% | K-562 leukemia 21.4% | MALME-3M melanoma 68.6% | RXF 393 renal 66.6% | SF-295 CNS 39.1% | UACC-257 melanoma 79% | SNB-19 CNS 62.9% | SK-MEL-5 melanoma 72.6% | LOX IMVI melanoma 23.7% | SK-MEL-2 melanoma 66.2% | ACHN renal 44.1% | HL-60(TB) leukemia 56.8% | CCRF-CEM leukemia 38% | MOLT-4 leukemia 24.5% | OVCAR-8 ovarian 51.6% | IGROV1 ovarian 33.7% | OVCAR-3 ovarian 54.6% | NCI/ADR-RES ovarian 25.2% | T-47D breast 58.6% | HCC-2998 colon 51.9%

Cc1ccc(C(=O)C2CN(C)CCC2(O)c2ccc(C)cc2)cc1 (stereo not drawn)
inactive: DU-145 prostate 117% | K-562 leukemia 123% | MALME-3M melanoma 120% | RXF 393 renal 128% | SF-295 CNS 111% | UACC-257 melanoma 104% | SNB-19 CNS 118% | SK-MEL-5 melanoma 114% | LOX IMVI melanoma 98.9% | SK-MEL-2 melanoma 124% | HL-60(TB) leukemia 106% | CCRF-CEM leukemia 106% | MOLT-4 leukemia 103% | OVCAR-8 ovarian 107% | IGROV1 ovarian 124% | OVCAR-3 ovarian 119% | NCI/ADR-RES ovarian 103% | T-47D breast 102% | HCC-2998 colon 98.3%

S=P(NC1CCCCC1)(N1CC1)N1CC1
inactive: DU-145 prostate 108% | K-562 leukemia 61.4% | MALME-3M melanoma 106% | RXF 393 renal 102% | SF-295 CNS 110% | UACC-257 melanoma 116% | SNB-19 CNS 113% | SK-MEL-5 melanoma 97% | LOX IMVI melanoma 96.5% | SK-MEL-2 melanoma 114% | ACHN renal 103% | HL-60(TB) leukemia 91.3% | CCRF-CEM leukemia 102% | MOLT-4 leukemia 99.1% | OVCAR-8 ovarian 104% | IGROV1 ovarian 97.3% | OVCAR-3 ovarian 112% | NCI/ADR-RES ovarian 111% | T-47D breast 106% | HCC-2998 colon 131%

CC(N)Cc1ccc(O)cc1 (stereo not drawn)
inactive: DU-145 prostate 112% | K-562 leukemia 94.8% | MALME-3M melanoma 98.6% | RXF 393 renal 112% | SF-295 CNS 118% | UACC-257 melanoma 94.6% | SNB-19 CNS 114% | SK-MEL-5 melanoma 103% | LOX IMVI melanoma 99.2% | SK-MEL-2 melanoma 94.8% | ACHN renal 108% | HL-60(TB) leukemia 90.2% | CCRF-CEM leukemia 93.9% | MOLT-4 leukemia 83.4% | OVCAR-8 ovarian 101% | IGROV1 ovarian 111% | OVCAR-3 ovarian 108% | NCI/ADR-RES ovarian 103% | T-47D breast 98.3% | HCC-2998 colon 111%

C[C@]12CC[C@@H]3C4=C(CC[C@H]3[C@@H]1CC[C@@H]2O)CC(=O)CC4
inactive: DU-145 prostate 116% | K-562 leukemia 96.9% | MALME-3M melanoma 116% | RXF 393 renal 100% | SF-295 CNS 102% | UACC-257 melanoma 92.8% | SNB-19 CNS 95.2% | SK-MEL-5 melanoma 59% | LOX IMVI melanoma 90.2% | SK-MEL-2 melanoma 127% | ACHN renal 104% | HL-60(TB) leukemia 99.5% | CCRF-CEM leukemia 96.3% | MOLT-4 leukemia 89% | OVCAR-8 ovarian 101% | IGROV1 ovarian 121% | OVCAR-3 ovarian 113% | NCI/ADR-RES ovarian 95.8% | T-47D breast 95.4% | HCC-2998 colon 104%

CC1(C)N=C(N)N=C(N)N1c1ccc(OCCCCOc2ccc(S(=O)(=O)F)cc2)c(Cl)c1
active: SK-MEL-5 melanoma 9.68%
inactive: DU-145 prostate 24.6% | K-562 leukemia 16.8% | MALME-3M melanoma 45.9% | RXF 393 renal 27.9% | SF-295 CNS 16.3% | SNB-19 CNS 24.4% | LOX IMVI melanoma 14.7% | SK-MEL-2 melanoma 38.6% | ACHN renal 25.2% | HL-60(TB) leukemia 19.3% | CCRF-CEM leukemia 16% | MOLT-4 leukemia 26.7% | OVCAR-8 ovarian 13.5% | IGROV1 ovarian 33.1% | OVCAR-3 ovarian 28.4% | NCI/ADR-RES ovarian 103% | T-47D breast 25.9% | HCC-2998 colon 32.4%

CO[C@@H]1[C@H](OC(=O)NC(=O)CCl)CC[C@]2(CO2)[C@H]1[C@@]1(C)O[C@@H]1CC=C(C)C
active: IGROV1 ovarian -10.6%
inactive: DU-145 prostate 59.8% | K-562 leukemia 47.2% | MALME-3M melanoma 57.7% | RXF 393 renal 68.2% | SF-295 CNS 75.1% | UACC-257 melanoma 44.3% | SNB-19 CNS 48.6% | SK-MEL-5 melanoma 55.4% | LOX IMVI melanoma 22.8% | SK-MEL-2 melanoma 82.3% | ACHN renal 60.7% | HL-60(TB) leukemia 49.1% | CCRF-CEM leukemia 31.8% | MOLT-4 leukemia 63% | OVCAR-3 ovarian 71.8% | NCI/ADR-RES ovarian 75.9% | T-47D breast 64.6% | HCC-2998 colon 80.9%

CC1(C)N=C(N)N=C(N)N1c1ccc(CCC(=O)Nc2cccc(S(=O)(=O)F)c2)cc1
inactive: DU-145 prostate 72.1% | K-562 leukemia 26.2% | RXF 393 renal 64.7% | SF-295 CNS 89.6% | UACC-257 melanoma 73.3% | SK-MEL-5 melanoma 32.9% | LOX IMVI melanoma 23.5% | SK-MEL-2 melanoma 102% | ACHN renal 99.3% | HL-60(TB) leukemia 47.6% | MOLT-4 leukemia 82.7% | OVCAR-8 ovarian 85.8% | IGROV1 ovarian 39.4% | OVCAR-3 ovarian 114% | T-47D breast 98.4% | HCC-2998 colon 67.5%
active: MALME-3M melanoma -7.62%

CC(=O)C1C(=O)N(C)C(=O)N(C)C1=O
inactive: DU-145 prostate 111% | K-562 leukemia 108% | MALME-3M melanoma 114% | RXF 393 renal 107% | UACC-257 melanoma 98.6% | SNB-19 CNS 110% | SK-MEL-5 melanoma 99.7% | LOX IMVI melanoma 107% | SK-MEL-2 melanoma 108% | ACHN renal 95.4% | HL-60(TB) leukemia 104% | CCRF-CEM leukemia 97.2% | MOLT-4 leukemia 104% | OVCAR-8 ovarian 109% | IGROV1 ovarian 113% | OVCAR-3 ovarian 112% | NCI/ADR-RES ovarian 113% | T-47D breast 106% | HCC-2998 colon 112%
